LMP1 NFkB inh: Epstein-Barr LMP1 NF-kappaB reporter inhibition | LMP1-induced NF-kappaB luciferase reporter cells, luminescence | inhibition, % at 12.5 µM | 350,000 tested, 0.69% active; in the data active means inhibition above about 41%;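 further: 0% = neutral control wells and 100% = reference inhibitor control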
MITF TRPM1 HTS: increases MITF-driven TRPM1 promoter luciferase signal | SK-MEL-5 TRPM1-promoter luciferase, 24 h; % of positive control, neutral wells = 0 | 300,000 tested, 0.75% active | activation, % at 12.5 µM;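 active means mean activation of at least 80% with every replicate also reaching 80%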;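 further: 0% = neutral control wells and 100% = parthenolide positive control wells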
MITF TRPM1 inh: inhibitors of MITF-driven TRPM1 promoter in melanoma cells; SK-MEL-5 TRPM1 promoter luciferase, 24 h; inhibition, % at 12.5 µM; 330,000 tested, 0.83% active; AID 488899;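 active means mean inhibition across replicates of 60% or more, whatever share of single replicates reaches that level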
Wnt act: Wnt/beta-catenin pathway activation; 300,000 tested, 1.2% active; Wnt/beta-catenin reporter cell assay, activator, plate reader; AID 743398; activation, % at 9.35 µM; in the data active means activation above about 30%, passing the limit was not always enough;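 further: 0% = neutral control wells and 100% = positive control wells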
Statin myotox sup: protects C2C12 myotubes from simvastatin toxicity; ATP luminescence, 48 h; scaled: DMSO 0, geranylgeraniol control 100; rescue of ATP level, % at 7.49 µM; 330,000 tested, 0.78% active;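 active means mean ATP rescue above about 67%, or every replicate alone reaching that limit, limit read from the data, passing the limit was not always enough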;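 further: myotubes were challenged with 10 µM simvastatin during compound exposure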
esBAF inh: inhibitors of esBAF chromatin remodeling in mouse ES cells; Bmi1-luciferase knock-in reporter, 24 h; 100% = twice the neutral-well signal; reporter increase, % at 12.5 µM; 350,000 tested, 2% active; AID 602393; in the data active means activation above about 40%;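 further: 0% = median of the plate's neutral control wells and 100% = double that signal; a rise in the Bmi1 reporter signal indicates esBAF inhibition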
* = called active by the depositor; ? = inconclusive; . = no result shown. Sampled rows, rich in hits. Any-hit rate of the full collection: about 4%.

SMILES	LMP1 NFkB inh	MITF TRPM1 HTS	MITF TRPM1 inh	Wnt act	Statin myotox sup	esBAF inh
COc1ccccc1NC(=O)C(=O)NCc1ccncc1	3.7	9.8	-10.2	-2.4	.	.
CCOC(=O)CSc1nnc(-c2ccccc2)c(-c2ccccc2)n1	-4.0	3.8	-11.0	-2.7	-1.1	-11.9
CCOC(=O)CC(=O)CSc1nc2c(c(-c3cccs3)c1C#N)CCC2	-8.8	-13.0	12.1	-9.6	2.2	-5.9
Cc1cccc(OCC(=O)Nc2ccccc2C(=O)N2CCOCC2)c1	-0.3	-1.3	1.0	.	.	.
COc1cccc(-c2nnc(NC(C)=O)o2)c1	3.4	17.2	-9.8	-2.5	-13.7	-3.2
N#CCC(=O)N/N=C/c1cc([N+](=O)[O-])ccc1N1CCCC1	-4.6	14.6	-20.8	4.8	-0.5	-1.6
O=c1c(-c2ccc(F)cc2)coc2cc(O)ccc12	-14.8	74.7	-61.5	.	23.9	32.5
COc1ccc(-c2coc3cc(O)cc(O)c3c2=O)cc1OC	-19.9	67.5	-65.6	25.0	12.5	53.6*
Cc1ccc(NC(=O)n2ncc3c(C)cccc32)c(C)c1	-8.6	51.9	-52.5	10.2	7.9	39.9
Cc1ccc(-n2ccc(=O)c(-c3ccnc(SCc4cccc(Cl)c4)n3)n2)cc1	-5.1	.	-6.4	-1.0	84.3*	-3.8
CCn1nnc(-c2ccccc2NC(=O)c2ccc(-n3cnnn3)cc2)n1	5.3	6.3	-7.8	.	-7.8	-7.7
CCOC(=O)CSC1=NC(=O)/C(=C/c2ccc(Br)cc2)S1	-29.0	-54.1	53.5	-1.7	.	.
CCOc1ccc(N/C=C/C(=O)c2ccc(C)cc2)c([N+](=O)[O-])c1	-34.8	88.3*	-81.1	.	.	.
Cc1cccc(C)c1NS(=O)(=O)c1ccc(-c2cnc(C3CC3)o2)cc1	12.1	-73.5	74.4*	-16.9	-57.2	-14.7
CCOc1ccc2nc(N3C(=O)/C(=C/c4ccc(Cl)cc4)NC3=S)sc2c1	-6.6	2.8	-3.9	6.2	.	.
O=C(/C=C\c1ccccc1)Nc1nccs1	-2.4	34.5	-37.2	39.4*	.	.
Cc1ccc2c(c1)N(CC(=O)N1CCCCCC1)C(=O)c1cccnc1O2	7.1	4.8	-4.0	0.7	4.6	-1.4
COC(=O)CSc1nnc([C@H](Cc2ccccc2)NC(=O)OC(C)(C)C)o1	2.5	6.6	-3.4	.	2.1	0.7
O=c1nc(N/N=C/C=C/c2ccccc2)cn[nH]1	47.5*	-1.2	3.7	-0.4	.	.
Cc1ccc(C(NC(=O)C(C)C)c2cc([N+](=O)[O-])c3cccnc3c2O)cc1 (stereo not given)	13.9	-38.3	38.5	12.5	.	.
C/C(N)=C(/C#N)C(=O)CSc1nnc(Nc2ccccc2)s1	-22.5	53.6	-51.8	38.8*	.	.
Cc1nnc(SCc2ccccc2)nc1-c1ccccc1	-13.8	87.7*	-85.3	?	0.5	83.2*
O=C(Nc1ccccc1)c1ccccc1O	-3.4	.	-36.5	.	-2.7	50.7*
Cc1ccsc1/C=N/Nc1ncnc2nc[nH]c12	-2.0	58.1	-59.7	15.3	.	.
COc1ccc(-c2csc(C(NC(C)=O)c3cccc(F)c3)n2)cc1 (stereo not given)	.	.	.	-1.3	76.1*	-8.6
SMILES	LMP1 NFkB inh	MITF TRPM1 HTS	MITF TRPM1 inh	Wnt act	Statin myotox sup	esBAF inh
O=C(C[C@H]1C[C@@H]2c3cc(NC(=O)Nc4ccc(C(F)(F)F)cc4)ccc3O[C@@H]2[C@H](CO)O1)NCC1CC1	.	.	.	.	9.9	-0.3
FC(F)(F)c1nc2ccccc2c2nc3ccccc3n12	-5.8	-10.9	8.8	13.2	.	.
CC(C)c1nc(-c2ccc([N+](=O)[O-])cc2)cs1	-1.9	67.6	-63.6	.	-4.8	55.3*
CCSc1nnc(NC(=O)c2ccccc2)s1	1.9	104.3*	-94.3	23.5	.	.
COc1cc2c(cc1[N+](=O)[O-])-c1ccc([N+](=O)[O-])cc1C2	.	.	.	-5.0	19.1	35.5
c1ccc2[nH]c(-c3ccncc3)nc2c1	-7.3	41.3	-40.8	2.0	.	.
O=C(NNC(=O)c1cccc2ccccc12)c1ccc(Cl)c(Cl)c1	-2.2	-4.1	2.4	-3.8	-12.0	9.4
CCCOc1cc(C)c(Cl)cc1S(=O)(=O)N(CC)CC	1.0	6.9	-9.1	.	108.5*	-1.9
Cc1ccc(S(=O)(=O)N(C)C)cc1NC(=O)CCc1c[nH]c2ccccc12	-4.8	6.4	-3.1	-7.7	.	.
O=[N+]([O-])c1ccccc1N/N=C/c1cc2ccccc2nc1Cl	-18.8	29.1	-30.8	.	-66.0	29.8
COc1ccc(O)c(C(=O)c2cnn(-c3ccccc3)c2)c1	-21.6	32.4	-20.2	-2.0	17.5	52.6*
O=S(=O)(c1ccc2c(c1)C(=NO)c1cc(S(=O)(=O)N3CCCCC3)ccc1-2)N1CCCCC1	84.8*	.	87.6*	-34.1	-306.9	-88.1
O=C(c1cc([N+](=O)[O-])cc([N+](=O)[O-])c1)N(Cc1nnc(-c2ccccc2Cl)o1)C1CC1	-15.4	-32.6	34.0	-2.0	.	.
CCCCCCCCCC(=O)N1CCN(c2cc3c(cc2F)c(=O)c(C(=O)O)cn3CC)CC1	1.7	-10.0	9.9	-0.8	-1.4	-1.0
c1ccc(Nc2scc(-c3ccccc3)[n+]2Cc2ccco2)cc1	-41.3	72.4	-62.9	52.6*	.	.
N#C/C(=C\c1ccc[nH]1)C(=O)Nc1ccccc1[N+](=O)[O-]	-14.3	4.9	-4.2	21.7	2.3	62.8*
COc1ccc(S(=O)(=O)Nc2ccc3c(c2)CC(=O)N([C@H](C)CO)C[C@@H](C)[C@H](CN(C)S(=O)(=O)c2ccc(F)cc2)O3)cc1	.	.	.	.	2.2	1.4
O=C(Nc1ccc(Br)cc1)C1Cc2ccccc2O/C1=N\O (stereo not given)	-19.6	71.1	-66.2	19.7	3.8	55.2*
CC(C)(CO)N=Cc1c(O)[nH]c2ccccc12	-6.5	-21.8	25.1	.	4.9	0.4
O=C(c1cnn(-c2ccccc2)c1)c1ccccc1O	16.7	43.0	-39.8	?	-1.6	17.6
CCN1C(=O)[C@@H]2[C@@H](c3ccc(-c4ccc(Cl)c(Cl)c4)cc3)N3CCC[C@@]3(C(=O)OC)[C@@H]2C1=O	74.7*	-14.6	20.2	-7.3	-3.7	6.9
O=C(Nc1ccc(S(=O)(=O)N2CCCCCC2)cc1)C1CCCO1 (stereo not given)	2.8	-7.8	10.1	-1.8	.	.
CCOc1ccc(Br)cc1S(=O)(=O)NCc1ccncc1	2.0	-3.1	5.8	-0.2	.	.
CCSc1nnc(Nc2ccccc2)s1	-13.4	68.6	-65.4	4.5	-11.2	58.5*
Cc1ccc(NC(=O)CSc2nc(O)c(Cc3ccccc3)c(=O)n2-c2ccccc2)cc1	0.8	5.5	-3.8	-1.3	.	24.6*
O=C(CN1CCCCC1)N1CCN(S(=O)(=O)c2ccccc2)C1	3.1	5.4	-3.2	0.5	-7.4	1.5
Cc1ccc(OCC(=O)Nc2ccc3c(c2)nc2n3CCOC2)cc1	-1.0	-0.3	-1.7	.	-4.6	2.4
Cc1cccc(CS(=O)(=O)c2nnc([C@H](Cc3ccccc3)NC(=O)OC(C)(C)C)o2)c1	-28.0	-73.1	74.9*	.	-121.5	-2.5
COc1ccc(-c2cn3cccnc3n2)cc1Br	-5.2	81.3*	-77.5	20.1	.	.
Cc1ccnc(NC(=O)CCC(=O)N(CC(=O)NCC2CCCO2)Cc2ccc(F)cc2)c1 (stereo not given)	-5.1	-6.0	4.5	0.3	91.3*	-8.3

Compound activity from PubChem BioAssay.
